Screens (PubChem BioAssay)
In the library only some 11% were active in any assay of this set; here they are far more common.
G9a block – G9a (human) methyltransferase inhibition | Q96KQ7 | G9a H3K9 monomethylation, AlphaScreen, 2 h | Potency, µM (titrated, usually from 102 µM), usual class: inhibitors | actives 8.8% (n = 350,000) | AID 504332; also: nearly all actives have a fitted effect of over 75% in size
Target sequence (Q96KQ7 913-1193 limits assumed): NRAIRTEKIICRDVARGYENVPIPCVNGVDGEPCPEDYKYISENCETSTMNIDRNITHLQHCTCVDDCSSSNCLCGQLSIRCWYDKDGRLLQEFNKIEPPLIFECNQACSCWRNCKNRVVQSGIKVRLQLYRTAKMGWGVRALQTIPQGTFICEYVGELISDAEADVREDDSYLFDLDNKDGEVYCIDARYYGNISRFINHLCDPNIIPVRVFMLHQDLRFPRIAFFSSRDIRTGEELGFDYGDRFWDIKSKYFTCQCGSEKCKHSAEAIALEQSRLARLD
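Enzyme 20 nM + cpd, 15 min RT; add b-H3K9 pep 500 nM / SAM 20 uM; 2 h RT; anti-H3K9me1 Ab 0.5 ug/mL + SA donor / anti-rabbit acceptor beads 20 ug/mL each, 10 min; AlphaScreen read.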
L3MBTL1 inh – inhibitors of human L3MBTL1. Q9Y468. AlphaScreen L3MBTL1–H3K9me1 peptide binding. Potency, µM (series often up to 57.1 µM), usual class: inhibitors. actives 0.66% (n = 230,000). AID 485360; also: nearly all actives have a fitted effect of over 60% in size
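Read-out is AlphaScreen signal from streptavidin donor and nickel chelate acceptor beads (10 ug/mL final each) bridging L3MBTL1 (50 nM) and biotinylated K9-monomethylated H3(1-15) peptide (75 nM), after 30 min compound exposure at room temperature.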
BAZ2B block – inhibitors of human BAZ2B bromodomain | Q9UIF8 | AlphaScreen BAZ2B-H3K14Ac peptide displacement | Potency, µM (highest dose often 114 µM), actives largely listed as inhibitors | actives 4.4% (n = 360,000) | AID 504333; also: nearly all actives have a fitted effect of over 60% in size
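AlphaScreen displacement of biotin-H3(5-23)K14Ac peptide (50 nM final) from BAZ2B (50 nM final) in PBS pH 7.4, 0.01% Tween-20; complex preformed 30 min RT, then compounds (top 110 uM) 30 min RT, beads 20 min dark.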
JMJD2A Tudor inh – JMJD2A Tudor domain (human) inhibition | O75164 | AlphaScreen JMJD2A-Tudor / H3K4me3 peptide binding | Potency, µM (highest dose often 114 µM), actives largely listed as inhibitors | actives 4.4% (n = 390,000) | AID 504339; also: nearly all actives have a fitted effect of over 50% in size
HP1b chromo inh – inhibitors of HP1-beta chromodomain binding to methylated histone tails. P83916. AlphaScreen HP1-beta / biotin-H3K9me3 peptide binding. Potency, µM (top dose mostly 114 µM), usual class: inhibitors. actives 0.56% (n = 390,000); also: nearly all actives have a fitted effect of over 70% in size
Target sequence (P83916 whole entry, looked up): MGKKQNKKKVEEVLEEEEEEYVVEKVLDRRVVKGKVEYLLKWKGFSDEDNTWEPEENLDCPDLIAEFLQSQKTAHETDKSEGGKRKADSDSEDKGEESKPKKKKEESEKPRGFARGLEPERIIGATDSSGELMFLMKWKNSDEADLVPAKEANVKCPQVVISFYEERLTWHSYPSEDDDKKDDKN
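HP1-beta protein (50 nM final) preincubated 30 min at room temperature with biotinylated H3(1-18)K9me3 peptide (50 nM) in PBS pH 7.4, 0.01% Tween-20, then compound added for 30 min. AlphaScreen streptavidin donor/nickel chelate acceptor beads (10 ug/mL final), 30 min dark, luminescence read.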
PI5P4K alpha inh – blocks human PI5P4K alpha kinase activity; P48426; AID 652105; actives 1.2% (n = 330,000); max response, %; PI5P4Kalpha enzyme, ADP-Glo luminescence, 60 min; active compounds read low; active = max response of -50% or lower; inconclusive = between -30% and -50%; inactive = -30% or higher; also: value at the top dose of about 77 µM
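PI5P4Kalpha ADP-Glo assay; 5 microM ATP final; 60 min RT reaction; HEPES pH 7.4/EGTA/CHAPS, 5% DMSO; controls lacking substrate or enzyme; luminescent end-point.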
Hits are given with their value; n = inactive; u = inconclusive; x = no result shown; [ ] = another dose, or the depositor's remark. Unless noted, calls follow the shape of the dose curve; as a rule, active = well fitted inhibition curve with a large enough effect; inconclusive = small, poorly fitted or top-dose-only effect; inactive = no such curve, though single readings can be large or run the other way.

SMILES	G9a block	L3MBTL1 inh	BAZ2B block	JMJD2A Tudor inh	HP1b chromo inh	PI5P4K alpha inh
CC[n+]1c(C)sc2c3ccsc3ccc21	1.58µM	n	x	56.2µM	u	u
O=C(C=Cc1cccc(O)c1)c1ccccc1O	x	x	x	u	n	n
Cc1ccc(C2Nc3cccc4cccc(c34)N2)s1	12.6µM	n	u	u	u	n
Cc1cc(Nc2ccc(Cl)cc2)n2cnnc2n1	n	x	n	n	n	x
C[C@@H](NC(=O)[C@@H]1Cc2ccccc2CN1)C(=O)NCc1ccco1	50µM	x	u	n	n	n
CCOc1ccc(NC(=O)CC2C(=O)N(C)C(=S)N2Cc2ccco2)cc1 (centres undefined)	n	n	n	n	n	n
CC(=O)Oc1ccc(N2C(=O)C3C4C=CC(CO)(O4)C3C2=O)cc1 (centres undefined)	1µM	x	n	45µM	u	n
COc1ccc(-n2c(=O)c3sc4ccccc4c3n(CC(=O)NC3CCCCC3)c2=O)cc1	n	x	n	n	n	x
CCCn1c(N)c(C(=O)CSc2nc3ncc(Cl)cc3[nH]2)c(=O)n(C)c1=O	n[2.33 µM]	n	n	n	n	n
Cc1ccc(NC(=O)c2c3c(nc4ccccc24)C(=O)N(C2CCCCC2)C3)cc1F	n	x	n	n	u	x
Nc1nonc1-n1nnc(C(=O)N/N=C/c2ccc(Cl)cc2Cl)c1CN1CCCCC1	35µM	x	n	n	n	n
O=C(Nc1nccs1)c1cnccn1	6.3µM	n	u	u	n	x
CSc1nc(=S)c2[nH]c(=S)[nH]c2[nH]1	0.63µM	n	79µM	25µM	20µM	-87
NS(=O)(=O)c1ccc(NC(=S)NCc2cccc(Cl)c2)cc1	45µM	n	n	n	n	n
CCOC1=NC(=C(c2ccccc2)c2ccccc2)OC1=O	x	x	x	25.1µM	n	n
O=c1[nH]sc2ccccc12	1.78µM	n	50.1µM	31.6µM	n	-92.7
COc1cc(OC)cc(-c2nnc3n2N=C(c2ccc(OC)c(OC)c2)CS3)c1	x	x	x	n	x	x
COc1ccc(-c2nnc(SCC(=O)Nc3ccc(C)c(Cl)c3)nc2-c2ccc(OC)c(OC)c2)cc1OC	n	x	n	n	n	x
COc1ccc(Br)cc1/C=N/NC(=O)c1ccc(COc2ccc3c(c2)CCC3)o1	n	n	n	n[11.4 µM]	n	n
CCOCCCNC(=O)c1cnc2sc(N3CCCCC3)nn2c1=O	n	x	n	n	n	x
COc1ccc(NC(=O)CN2C(=O)CC(c3ccc(C)c(C)c3)=Nc3ccccc32)cc1OC	n	x	n	n	n	x
Cc1ccc(CNC(=O)COCc2cc(-c3cccs3)on2)cc1	n	x	n	n	n	x
N/C(=N\OC(=O)c1ccc(Cl)cc1[N+](=O)[O-])c1ccccn1	x	n	n	u	n	n
C=CCN=Cc1sc2ccc(OCC)cc2c1O	45µM	n	n	x	x	x
CN1CCN(C(=S)NC(=O)c2ccc(Cl)cc2)CC1	28µM	n	56µM	u	u	-91
COCCN1C(=O)C(=O)/C(=C(/O)c2ccc(S(=O)(=O)N3CCOCC3)cc2)C1c1ccc(C(C)C)cc1 (centres undefined)	n[2.33 µM]	n	n	x	x	x
Cc1ccc2cccc(N=Cc3c(C)[nH]n(-c4ccccc4)c3=O)c2n1	10µM	n	n	u	n	n
O=C(Nc1nc(COc2ccccc2)cs1)C12CC3CC(CC(C3)C1)C2	45µM	x	n	n	n	x
